# Reference: the supplement of paper PMC6555819
# Tested on: VDR:RXRa (NR concentration 270 nM, RXRa partner concentration 90 nM)
# Assay: PBM binding z-score (relative to random genomic background probes); higher = stronger binding; sequences stand for … in GC…GCGATTGACAGCGTAGAATGAAGG
# Description: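 Protein-binding microarray (Agilent 4x180K custom design, double-stranded 60-nt probes: 5' GC cap, 34-nt variable region, 24-nt constant primer region; full probe sequence given). Purified or IVT nuclear receptor:RXRα heterodimers (3:1 NR:RXRα, mostly 270:90 nM) or homodimers were incubated for 1 h in PBS with 2% milk and no ligand, then detected with Alexa488 antibodies. Fluorescence from o1-orientation probes (~5 replicates averaged) was converted to z-scores against 500 random hg19 background probes. Variable regions are seed direct-repeat (DR0–DR5) sites, all their single-nucleotide variants and half-site ablations.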
row,Sequence,PBM binding z-score
1,CCTAGTTGGTCAGGAGGTCCCACACCGGATATGA,0.0687
2,CGAACTAGGGCACCAGGACAGTGAAGAGGTTGGA,-0.582
3,ACTAGTTGCTCAGCTGAGGTCACACACAATTCGG,3.65
4,CGTCCAAGGTCATAGGAGGTCATTGAAGACAGAT,7.27
5,CAAAGTAGGTCAAGAGGTCAAAGTCCGCTTCCCG,6.25
6,CGTCAAAGTTCAAGTTAACGTAACAGAAAGCAGC,4.32
7,ATATGTAGGTTTGGGTCATTCAGAAAGTAGGGAA,2.04
8,CCTAGTTGGTCAGGAGGTCACATACCGGATATGA,3.57
9,CTATGTAGGTTAAGAGGGTCATTCAGTTTGAAAG,6.27
10,CGAACTAGGTCAAAGGACAGTGACAGGCGACGTA,1.47
11,ATATGCAGGTTATCGGGTCATTCAGTTTGCGCAT,5.27
12,CCTAGTGGGTCAGGAGGTCACACACCGGATATGA,4.65
13,CCTCCAAGGTCATAGGAGGTCAGTGAAGACAGAT,6.6
14,CGAACTAGGTCCCCAGGACAGTGAAGAGGTTGGA,-0.892
15,ACAGACAGGTGAGTGAAGGTCACTCAGCTGGACG,2.73
16,CCGAGTCGGTTACGAGGGGGCATTCAGTGCGAAT,3.65
17,CGGACTGGGGCAAAGGTTACCATACTCAGTACGA,1.9
18,CAAACTAGGTCACCGGAAAGTCAAAGTCCGCATG,2.61
19,AGTCAAAGTTCAGGACGAGGTAATGTAAAGCACG,3.07
20,CGTCAAAGTTCAAGCTAACGTAACAGAAAGCAGC,4.18

row,Sequence,PBM binding z-score
1,CGAACTAGGTCACCAGGCCAGTGAAGAGGTTGGA,1.71
2,TCGAGTAGGTTACGGGGGCATTCGGGGATGAAGA,4.16
3,ACTCGGAGGGCAAAGGTCAGAGCTACGCCAGTGA,4.32
4,CCGAGTAGGTTACGAGGGAGCATTCAGTGCGAAT,1.11
5,ATAAGTAGGTTAGGGTCATTCAGAAAGTAGGGAA,4.88
6,CTCGAAAGGTCGTCCTCAGGTGAGTATACCAAAC,3.41
7,TCTCGGAGGACACGAAAGGTCTGAGCTCGACATC,0.182
8,CCCGCTAGGTCATGGTCAGCTAATCTACAGTATG,1.69
9,CCTAGCAGGCCAATCGGGGTCACTCAAGGCTTGA,5.36
10,CTATGTAGGTTAAGGGGGTCATTCGGTTTGAAAG,7.56
11,TGTCAAAGTTCTAAGGTAACGTAAGTATCCACAC,0.479
12,ACTCGGAGGACAAAGGTGAGAGCTACGCCAGTGA,0.122
13,CCTACTGGGCCAAAGGTCTTTGATTCCAATGCTC,-0.283
14,ATATGTAGGTTAGGTTCATTCAGAAAGTAGGGAA,4.01
15,CGAACTAGGTCAAAGGACCGTGAAAGGCGACGTA,1.03
16,GCTAGTAGGTCAGTAAAAGGTCACACACCGGTCG,4.99
17,TAGCCTAGGTCATTTGGCCAGTATAGTACGCATC,2.52
18,CTAACTAGGTCACCGGAAGGTCAAAGTCCGCATG,6.08
19,ATATGTAGGTTATGGTCATTCAGAAAGTAGGGAA,0.871
20,CGTCGGAGGACAACAGGAGGTCAGAGCTGCCAGA,2.05
